KCNH2 WT inh = blocks the wildtype human KCNH2 potassium channel; U2OS, BacMam KCNH2, thallium flux FluxOr; active compounds read low; activity change, % at 1.84 µM; 340,000 tested, 0.37% active; AID 720551;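 active means maximum activity change below -70%; inconclusive means maximum activity change between -70% and -50%; inactive means maximum activity change above -50%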
Target sequence (Q12809 whole entry, looked up): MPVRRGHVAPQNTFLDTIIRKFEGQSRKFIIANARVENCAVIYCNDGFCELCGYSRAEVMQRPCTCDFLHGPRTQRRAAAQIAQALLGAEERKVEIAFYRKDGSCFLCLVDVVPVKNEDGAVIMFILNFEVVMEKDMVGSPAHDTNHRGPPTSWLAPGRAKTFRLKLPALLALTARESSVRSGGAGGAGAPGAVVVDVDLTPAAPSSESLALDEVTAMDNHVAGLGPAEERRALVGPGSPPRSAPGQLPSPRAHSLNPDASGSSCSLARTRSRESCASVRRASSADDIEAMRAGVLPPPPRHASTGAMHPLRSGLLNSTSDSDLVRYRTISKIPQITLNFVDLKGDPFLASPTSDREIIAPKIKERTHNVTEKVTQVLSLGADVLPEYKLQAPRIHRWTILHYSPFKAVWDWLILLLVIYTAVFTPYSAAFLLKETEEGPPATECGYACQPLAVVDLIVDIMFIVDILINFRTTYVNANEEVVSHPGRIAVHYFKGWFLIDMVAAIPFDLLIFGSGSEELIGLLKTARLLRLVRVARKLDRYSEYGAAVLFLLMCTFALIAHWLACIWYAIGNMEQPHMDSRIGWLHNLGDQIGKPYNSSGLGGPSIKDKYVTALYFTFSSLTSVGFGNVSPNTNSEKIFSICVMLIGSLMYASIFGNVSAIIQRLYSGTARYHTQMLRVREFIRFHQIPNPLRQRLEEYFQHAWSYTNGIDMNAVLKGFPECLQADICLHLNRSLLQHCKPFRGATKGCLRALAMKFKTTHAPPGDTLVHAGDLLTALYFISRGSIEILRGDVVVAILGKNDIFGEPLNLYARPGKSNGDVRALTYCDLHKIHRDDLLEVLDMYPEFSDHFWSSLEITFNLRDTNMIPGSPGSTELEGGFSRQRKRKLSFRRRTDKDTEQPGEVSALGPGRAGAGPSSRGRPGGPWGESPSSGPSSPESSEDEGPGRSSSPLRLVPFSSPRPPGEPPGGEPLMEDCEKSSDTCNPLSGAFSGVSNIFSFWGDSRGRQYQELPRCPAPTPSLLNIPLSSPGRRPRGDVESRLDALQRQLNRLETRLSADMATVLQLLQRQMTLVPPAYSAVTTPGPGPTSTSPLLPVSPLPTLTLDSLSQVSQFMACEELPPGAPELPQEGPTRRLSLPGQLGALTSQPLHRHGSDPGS
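U2OS cells were transduced with wild-type KCNH2 virus (2.03 x 10^8 / mL) for 4 h at room temperature, then cultured overnight at 37 C. Thallium flux was read with FluxOr dye. Rate constants were normalized to DMSO controls.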
SW480 rerep = DNA re-replication induction in SW480 cells; Potency, µM (top dose mostly 46.1 µM), usual class: activators; 340,000 tested, 1.8% active; SW480 DNA re-replication, Hoechst DNA content imaging, 48 h; further: nearly all actives have a fitted effect of over 55% in size
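Cells (250 per well) received 23 nL compound or DMSO by pin tool and were kept 48 hr at 37 C, 5% CO2. Nuclei were then stained with Hoechst for 40 min and scanned for DNA content.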
KCNH2 3.1 block = KCNH2 3.1 (human) potassium channel inhibition; U2OS KCNH2 3.1, thallium flux FluxOr; active compounds read low; activity change, % (tested at about 1.8 µM); 340,000 tested, 0.95% active; AID 720553;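 active means maximum activity change below -70%; inconclusive means maximum activity change from -70% to -50%; inactive means maximum activity change above -50%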;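 further: thallium influx rate constant from kinetic fluorescence after stimulation buffer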
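Virally transduced U2OS (3.1 isoform, 4 h infection in dark at RT) → overnight 37 C → FluxOr + Red40 in HBSS/HEPES, 45 min → stimulation buffer, 2 min kinetic read → rate constant vs DMSO controls.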
KB-3-1 tox = KB-3-1 parental cell cytotoxicity | KB-3-1 viability, CellTiter-Glo ATP luminescence, 72 h | Potency, µM (series often up to 46.1 µM), hits mostly cytotoxic | 400,000 tested, 1.4% active; further: nearly all actives have a fitted effect of over 60% in size
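Here the drug-naive KB-3-1 line serves as comparator for MDR sub-line selectivity; cells received compound titrations, 72 h at 37 °C, then CellTiter-Glo readout.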
MCF10A rereplic = inducers of DNA re-replication in MCF 10A breast cells. MCF 10A DNA re-replication, Hoechst nuclear intensity, 48 h. AID 624296. 350,000 tested, 2.9% active. Potency, µM (top dose mostly 46.1 µM), hits mostly activators; further: nearly all actives have a fitted effect of over 50% in size
KB-V1 cytotox = KB-V1 MDR subline cytotoxicity. KB-V1 MDR cells viability, CellTiter-Glo, 72 h. Potency, µM (highest dose often 46.1 µM), actives largely listed as cytotoxic. 400,000 tested, 3.4% active; further: nearly all actives have a fitted effect of over 60% in size
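Compound-treated KB-V1 multidrug-resistant cells, 72 h, 37 degrees C; viability by CellTiter-Glo. Fitted qHTS curves give the values.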
A number is an active result; n = inactive; u = inconclusive; x = not tested or not shown; ! = not confirmed by another sample; [ ] = another dose, or the depositor's remark. Hits are enriched below; roughly 7.6% of the tested compounds scored in any of these assays. Unless noted, the call rests on the fitted dose curve; in most records, active means well fitted curve in the direction sought with a large enough effect; inconclusive means small, poorly fitted or top-dose-only effect, or another doubt; inactive means no such curve, though single readings can be large; an effect the other way counts as inactive or inconclusive.

SMILES | KCNH2 WT inh | SW480 rerep | KCNH2 3.1 block | KB-3-1 tox | MCF10A rereplic | KB-V1 cytotox
COc1ccc(OC)c(S(=O)(=O)Nc2ccc3oc(C)c(C(C)=O)c3c2)c1 | n | n | n | n | n | u
Cc1ccc(NC(=S)NNC(=O)CSc2nc3ccccc3c(=O)n2-c2ccc(C)cc2)cc1 | n | n | n | n | u | n
CSc1cccc(CN2CCCC(C(=O)Nc3cccc(-n4cccn4)c3)C2)c1 (stereo not given) | n | 16.4µM | n | x | u | x
O=C(CSC1=Nc2ccccc2C2CC=NN12)Nc1ccc(F)cc1Cl (stereo not given) | n | n | n | n | u | u
O=C(O)C1=CC(c2ccc(Br)cc2)n2ncnc2N1 (stereo not given) | x | x | x | n | x | u
Cn1c(=O)n(C)c2cc(NC(=O)CCl)ccc21 | n | u | n | 4.61µM | 18.4µM | 16.4µM
Cc1cc(NC(=O)c2ccc3c(c2)OCCO3)cc(-c2nc3ccccc3o2)c1O | x | x | x | n | x | n
O=C(C[n+]1ccncc1)c1cccc([N+](=O)[O-])c1 | x | x | x | n | x | n
COc1ccc(CCc2nnc(CCC(=O)NCc3cc(C(C)C)no3)o2)cc1 | n | n | x | n | n | n
CC(C)Oc1ccc(C(=O)CCN2CCCCC2)cc1 | n | u | n | n | 23µM | n
O=C1CC(c2ccco2)Cc2[nH]c(=O)c(C(=O)Nc3ccccc3)cc21 (stereo not given) | x | x | x | n | x | n
O=c1cc2nc(-c3ccccc3)nc(SCc3cccc(Br)c3)n2[nH]1 | x | x | x | n | x | n
Cc1c(C(=O)O)sc2nc(/C=C/c3ccccc3OC(F)F)[nH]c(=O)c12 | n | 23.1µM | n | n | 25.9µM | n
Cc1onc(-c2ccccc2Cl)c1C(N)=O | n | n | n | n | n | n
O=C(Nc1ccccc1)[C@@H]1CC=C[C@@H]2CCN(Cc3ccc(Cl)c(Cl)c3)C(=O)[C@@H]21 | n | n | n | n | n | 21µM!
Cc1ccc(Cn2c(=O)n(Cc3ccccc3Cl)c(=O)c3cccnc32)cc1 | x | x | x | n | x | n
Cc1nc(Sc2ccc(Br)cc2)c(C#N)c(C)c1[N+](=O)[O-] | n | n | n | u | 20.6µM | u
C=CCOC(=O)C1=C(C)NC(SCC(=O)Nc2ccc(C)c(Cl)c2)=C(C#N)C1c1ccco1 (stereo not given) | n | 11µM | n | n | 11µM | n
CC(C)CCNC(=O)CCc1nnc2n(CCCOC(C)C)c(=O)c3ccccc3n12 | n | n | n | n | n | n
CCCc1ccc(-c2cc(C(=O)N/N=C/c3ccc([N+](=O)[O-])o3)c3ccccc3n2)cc1 | n | 7.1µM | n | 12µM | 5µM | 8.2µM
Cc1ccc(S(=O)(=O)CC(=O)c2cc3cccc(C)c3oc2=O)cc1 | n | n | n | n | n | n
COc1cc(/C=C2/SC(=S)N(CCC(=O)Nc3ccc(C(=O)O)cc3)C2=O)cc(OC)c1OC | n | u | n | n | n | n
CCCCCCCCNc1ncnc2ccccc12 | n | u | n | 0.651µM | n | 0.184µM
C/C(=N\N=C(/N)SC1CC(=O)N(c2ccc(Cl)cc2)C1=O)c1cccs1 (stereo not given) | n | n | n | n | u | n
O=[N+]([O-])c1cc(S(=O)(=O)NCCCN2CCOCC2)ccc1Cl | n | u | n | n | 16.4µM | n
SMILES | KCNH2 WT inh | SW480 rerep | KCNH2 3.1 block | KB-3-1 tox | MCF10A rereplic | KB-V1 cytotox
CCN(C1CCCCC1)S(=O)(=O)c1ccc(S(=O)(=O)NCCc2ccncc2)cc1 | n | n | n | n | u | 21µM
CN=C1SC(CC(=O)Nc2ccc(F)cc2F)C(=O)N1/N=C/c1ccc(OC(F)F)c(OC)c1 (stereo not given) | n | n | n | n | 4.6µM | n
CC(=O)N1CCCc2cc(S(=O)(=O)N3CCCC(C(=O)Nc4ccc(C)c(C)c4)C3)ccc21 (stereo not given) | x | x | x | n | x | n
CCCc1ncc(C(O)c2ccccc2OC)n1C (stereo not given) | -201 | n | n | u | n | n
O=C(CN(C(=O)c1ccccc1Cl)C1CCCCC1)Nc1ccc(Cl)c([N+](=O)[O-])c1 | n | u | n | n | n | n
COC(=O)CNc1nc(-c2ccccc2F)nc2ccccc12 | n | n | n | n | n | n
COc1ccc(Cl)cc1NC(=O)CC1S/C(=N/N=C2CCCCCC2)NC1=O (stereo not given) | n | n | n | n | n | n
COC(=O)c1cc(OC)c(OC)cc1NC(=O)Cn1nnc(-c2ccccc2Cl)n1 | n | 15µM | n | n | n | u
O=C(NNc1ncc(C(F)(F)F)cc1Cl)c1c(Cl)cccc1Cl | n | u | n | 5.8µM | 6.51µM | 2.91µM
Cc1nn2cc(-c3cccc(Cl)c3)cnc2c1Br | n | u | n | n | u | u
O=C(NCC1CCCO1)C1c2ccccc2C(=O)N1C1CCCCCCC1 (stereo not given) | n | n | n | n | n | 7.3µM
Cc1ccc(C(=O)CSC2=C(C#N)C(c3ccco3)C3=C(CC(C)(C)CC3=O)N2)cc1 (stereo not given) | n | u | n | u | u | n
Cc1ccccc1C(=O)Nc1ccc(Cl)cn1 | n | u | n | u | n[0.0737 µM] | u
Cc1ccc(-c2nnn(CC(=O)N(c3ccccc3)C(C(=O)NCC3CCCO3)c3ccc(Cl)cc3)n2)cc1 (stereo not given) | n | n | n | n | 18µM | n
COc1ccc(CCNC(=O)C2CC(=O)N(c3ccc(C(C)(C)C)cc3)C2)cc1OC (stereo not given) | n | n | n | n | 0.58µM | n
CC1(C)OC(=O)C2(Cc3cc(C(F)(F)F)ccc3N3CCCCC32)C(=O)O1 (stereo not given) | x | x | x | n | x | u
Cc1ccc(C(=O)Nc2nnc(SCC(=O)N3CCCc4ccccc43)s2)cc1 | n | n | n | n | u | 23µM
COc1cc(C2C3=C(CCCC3=O)Nc3ccc4ncccc4c32)ccc1O (stereo not given) | n | 23µM | n | u | 15µM | n
COC(=O)c1ccc(C(NC(=O)OCc2ccccc2)/C(F)=C/[C@@H](C)C(=O)NCc2ccc(-c3ccccc3)cc2)cc1 (stereo not given in full) | x | n | x | n | u | n
O=C1NC(=Nc2cccnc2)S/C1=C/c1ccc(F)cc1 | n | u | n | u | 7.31µM | u
CC1(C)C2CC[C@]1(C)[C@@H](O)C2 | x | n | x | x | n | x
N#Cc1nc(/C=C/c2ccccc2)oc1NCCCN1CCOCC1 | n | u | n | n | 23µM | u
CCc1cc2c(=O)c(-c3ccc4c(c3)OCCO4)coc2cc1OS(C)(=O)=O | n | 9.2µM | n | u | n | u
CNc1nc2c(c(=O)n(C)c(=O)n2C)n1CCCc1ccccc1 | n | n | n | u | n | 8.2µM
Cc1cccc(N(CC(=O)NCc2ccccc2)C(=O)Cn2nnc(-c3ccc(C)o3)n2)c1 | n | n | n | n | n | 2.9µM
O=C(NCc1cccnc1)C1c2ccccc2C(=O)N1C1CCCCCCC1 (stereo not given) | n | n | n | n | n | n
CC(C)Cc1nnc(NC(=O)C2CCN(C(=O)c3ccc(Cl)cc3)CC2)s1 | n | n | n | n | n | u
CCCC(=O)n1nc(-c2cccnc2)nc1NCc1ccccc1 | n | n | -125.3 | n | n | n

Bioassay records from PubChem BioAssay.
